Experimental data taken from PubChem BioAssay AID1159580 (chemical genetic matrix, 2015).
Values joined by “and” are separate entries in the source; they are usually repeats but may differ in a detail not shown here. Equal values may be shown once. Hit rate of the full screen: of about 5,500 compounds, about 2,000 (36%) were called active. Roughly 18% stayed inconclusive and do not appear here. No stated cut-off is given here; in the data, active means normalized growth mostly below about 0.91 (no sharp cut-off); inconclusive means no clear call, values can overlap the other calls; inactive means mostly above about 0.92. Some of the results follow.

Assay: chemical genetic growth profiling, strain panel (AID 1159580);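 further: tested at 20 µM; growth read once vehicle control cultures reached saturation at 30 °C; 1 = growth at the plate median or of vehicle wells; lower values mean less growth of the strain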
Settings: S. cerevisiae deletion strains, growth OD

Measured: normalized growth

CC(C)c1c(O)ccc2c1CCC1[C@@](C)(C=O)CCC[C@]21C (stereo not given in full)
inactive: locus YAL021C, strain ccr4, active compounds read low 0.984 | locus YAL026C, strain drs2, active compounds read low 0.93 | locus YBR171W, strain sec66, active compounds read low 0.97 | locus YBR279W, strain paf1, active compounds read low 0.955 | locus YCL061C, strain MRC1, active compounds read low 1 | locus YCL069W, strain vba3, active compounds read low 1.01 | locus YCR088W, strain abp1, active compounds read low 0.996 | locus YDL005C, strain med2, active compounds read low 1.01 | locus YDL040C, strain nat1, active compounds read low 1.01 | locus YDR001C, strain nth1, active compounds read low 1.01 | locus YDR069C, strain doa4, active compounds read low 0.923 | locus YDR334W, strain swr1, active compounds read low 1.01 | locus YDR335W, strain msn5, active compounds read low 0.987 | locus YEL037C, strain rad23, active compounds read low 1 | locus YEL061C, strain CIN8 (second series), active compounds read low 0.99 | locus YER111C, strain swi4, active compounds read low 0.999 | locus YER155C, strain BEM2 (second series), active compounds read low 1 | locus YFR010W, strain ubp6, active compounds read low 1 | locus YGL167C, strain pmr1, active compounds read low 0.945 | locus YGL173C, strain kem1, active compounds read low 1.01 | locus YGL227W, strain vid30, active compounds read low 0.997 | locus YGL240W, strain doc1, active compounds read low 0.926 | locus YGL253W, strain hxk2, active compounds read low 0.96 | locus YHR013C, strain ard1, active compounds read low 1.14 | locus YHR142W, strain chs7, active compounds read low 0.899 | locus YJL092W, strain hpr5, active compounds read low 0.995 | locus YJL115W, strain asf1, active compounds read low 1.02 | locus YJL154C, strain vps35, active compounds read low 1.02 | locus YJR066W, strain TOR1, active compounds read low 0.826 | locus YKL009W, strain mrt4, active compounds read low 0.998
active: locus YAL030W, strain snc1, active compounds read low 0.79 | locus YBL061C, strain skt5, active compounds read low 0.833 | locus YBR009C, strain hhf1, active compounds read low 0.476 | locus YBR021W, strain FUR4, active compounds read low 0.476 | locus YBR023C, strain chs3, active compounds read low 0.821 | locus YBR229C, strain ROT2, active compounds read low 0.713 | locus YBR231C, strain swc5, active compounds read low 0.722 | locus YCL011C, strain gbp2, active compounds read low 0.783 | locus YCL016C, strain dcc1, active compounds read low 0.803 | locus YCL029C, strain bik1, active compounds read low 0.52 | locus YDL035C, strain GPR1, active compounds read low 0.425 | locus YDL074C, strain BRE1, active compounds read low 0.12 | locus YDL101C, strain DUN1, active compounds read low 0.517 | locus YDL185W, strain tfp1, active compounds read low 0.469 | locus YDL192W, strain arf1, active compounds read low 0.246 | locus YDR101C, strain arx1, active compounds read low 0.631 | locus YDR137W, strain rgp1, active compounds read low 0.237 | locus YDR159W, strain sac3, active compounds read low 0.54 | locus YDR162C, strain NBP2, active compounds read low 0.171 | locus YDR195W, strain ref2 0.431 | locus YDR297W, strain sur2, active compounds read low 0.772 | locus YDR318W, strain mcm21, active compounds read low 0.35 | locus YDR388W, active compounds read low 0.732 | locus YDR392W, strain spt3, active compounds read low 0.415 | locus YDR502C, strain sam2, active compounds read low 0.35 | locus YEL003W, strain gim4, active compounds read low 0.834 | locus YER016W, strain bim1, active compounds read low 0.789 | locus YER110C, active compounds read low 0.853 | locus YER155C, strain BEM2, active compounds read low 0.0936 | locus YER167W, strain BCK2, active compounds read low 0.336 | locus YGL078C, strain dbp3, active compounds read low 0.886 | locus YGL086W, strain mad1, active compounds read low 0.274 | locus YGL248W, strain PDE1, active compounds read low 0.36 | locus YGR078C, strain PAC10, active compounds read low 0.303 | locus YGR135W, strain pre9, active compounds read low 0.601 | locus YGR252W, strain gcn5, active compounds read low 0.248 | locus YHR030C, strain SLT2, active compounds read low 0.756 | locus YHR079C, strain IRE1 (second series), active compounds read low 0.579 | locus YHR079C, strain IRE1, active compounds read low 0.791 | locus YHR094C, strain hxt1, active compounds read low 0.392 | locus YHR129C, strain ARP1, active compounds read low 0.143 | locus YHR200W, strain rpn10, active compounds read low 0.578 | locus YIL066C, strain RNR3, active compounds read low 0.303 | locus YIL073C, strain SPO22, active compounds read low 0.554 | locus YIL125W, strain kgd1, active compounds read low 0.621 | locus YIR030C, strain dcg1, active compounds read low 0.607 | locus YJL095W, strain BCK1 (second series), active compounds read low 0.35 | locus YJL095W, strain BCK1, active compounds read low 0.0842 and 0.826 | locus YJL129C, strain trk1, active compounds read low 0.505 | locus YJL134W, strain LCB3, active compounds read low 0.729 | locus YJL164C, strain tpk1, active compounds read low 0.578 | locus YJL166W, strain qcr8, active compounds read low 0.643 | locus YJL168C, strain set2, active compounds read low 0.921 | locus YJL187C, strain SWE1 (second series), active compounds read low 0.346 | locus YJR075W, strain HOC1, active compounds read low 0.482
